Assay results from PubChem BioAssay (EPA / NIEHS).
Inconclusive results are not listed. Calls of active or inactive are those of the source. How the source made its calls, unless noted: active means hit-call score of the fitted dose curve at least 0.9, where 1 is the maximum; inactive means score below 0.9.

Test: IUF_NPC2a_radial_glia_migration_120hr: Leibniz Research Institute for Environmental Medicine (IUF) 120-hour Neural Progenitor Cell Migration Assay for Radial Glia Migration (NPC2a) (AID 2284298)
Method in brief: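 Exposure of 0.3 mm primary hNPC spheres runs day 0 to 120 h with a half-volume medium change at day 3. Fixed cells get Hoechst staining; high-content analysis of nuclear positions yields radial glia migration distance per well, compared against DMSO controls.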
With `COP(=S)(OC)SCN1C(=O)c2ccccc2C1=O` the outcome was “inactive”. With `OCCOCCO` the outcome was “inactive”. In the case of `[O-][Cl+]O`, the outcome was “inactive”. In the case of `O=P(OCCCl)(OCCCl)OCCCl`, the outcome was “inactive”. For `CCCCOC(=O)c1ccccc1C(=O)OCc1ccccc1`, the outcome was “inactive”. For `COC(=O)Nc1nc2ccccc2[nH]1`, the AC50 was 11300 nM (active). In the case of `CC(C)COC(=O)c1ccccc1C(=O)OCC(C)C`, the outcome was “inactive”. In the case of `CCC[CH2][Sn]([Cl])([CH2]CCC)[CH2]CCC`, the AC50 was 370 nM (active). With `CNC(=O)Oc1cccc2c1OC(C)(C)C2` the outcome was “inactive”.

Test: IUF_NPC2a_radial_glia_migration_72hr: Leibniz Research Institute for Environmental Medicine (IUF) 72-hour Neural Progenitor Cell Migration Assay for Radial Glia Migration (NPC2a) (AID 2284299)
Method in brief: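 Readout: mean of four manual brightfield measurements of radial glia migration distance (um) at 72 h. hNPC spheres (0.3 mm) exposed to 7 compound concentrations plus solvent control on PDL/laminin, 37C, 5% CO2; activity fitted relative to DMSO.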
In the case of `COP(=S)(OC)SCN1C(=O)c2ccccc2C1=O`, the outcome was “inactive”. In the case of `OCCOCCO`, the outcome was “inactive”. For `[O-][Cl+]O`, the outcome was “inactive”. In the case of `O=P(OCCCl)(OCCCl)OCCCl`, the outcome was “inactive”. For `CCCCOC(=O)c1ccccc1C(=O)OCc1ccccc1`, the AC50 was 18500 nM (active). In the case of `COC(=O)Nc1nc2ccccc2[nH]1`, the AC50 was 8090 nM (active). With `CC(C)COC(=O)c1ccccc1C(=O)OCC(C)C` the outcome was “inactive”. In the case of `CCC[CH2][Sn]([Cl])([CH2]CCC)[CH2]CCC`, the AC50 was 386 nM (active). For `CNC(=O)Oc1cccc2c1OC(C)(C)C2`, the outcome was “inactive”. With `CC(C)(C)C(O)(CCc1ccc(Cl)cc1)Cn1cncn1` (stereo not drawn) the outcome was “inactive”.

Test: IUF_NPC2b_neuronal_migration_120hr: Leibniz Research Institute for Environmental Medicine (IUF) 120-hour Neural Progenitor Cell Migration Assay for Neuron Migration (NPC2b) (AID 2284300)
Method in brief: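 Fetal human NPC spheres migrate on PDL/laminin during 120 h compound treatment; neuronal migration distance, glia-normalized, scored versus DMSO control.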
With `COP(=S)(OC)SCN1C(=O)c2ccccc2C1=O` the outcome was “inactive”. With `OCCOCCO` the outcome was “inactive”. With `[O-][Cl+]O` the outcome was “inactive”. For `O=P(OCCCl)(OCCCl)OCCCl`, the outcome was “inactive”. With `CCCCOC(=O)c1ccccc1C(=O)OCc1ccccc1` the outcome was “inactive”. In the case of `COC(=O)Nc1nc2ccccc2[nH]1`, the outcome was “inactive”. In the case of `CC(C)COC(=O)c1ccccc1C(=O)OCC(C)C`, the outcome was “inactive”. In the case of `CCC[CH2][Sn]([Cl])([CH2]CCC)[CH2]CCC`, the AC50 was 319 nM (active). For `CNC(=O)Oc1cccc2c1OC(C)(C)C2`, the outcome was “inactive”. With `CC(C)(C)C(O)(CCc1ccc(Cl)cc1)Cn1cncn1` (stereo not drawn) the outcome was “inactive”.

Test: IUF_NPC3_neuronal_differentiation_120hr: Leibniz Research Institute for Environmental Medicine (IUF) 120-hour Neuronal Differentiation Assay (NPC3) (AID 2284301)
Method in brief: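 Neuronal differentiation of primary human neural progenitors measured by high-content imaging: percent TUBB3+ of Hoechst+ nuclei within migrated area at 120 h, seven-point serial dilution plus solvent control, gain or loss relative to DMSO.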
In the case of `COP(=S)(OC)SCN1C(=O)c2ccccc2C1=O`, the outcome was “inactive”. For `OCCOCCO`, the outcome was “inactive”. With `[O-][Cl+]O` the outcome was “inactive”. In the case of `O=P(OCCCl)(OCCCl)OCCCl`, the outcome was “inactive”. For `CCCCOC(=O)c1ccccc1C(=O)OCc1ccccc1`, the outcome was “inactive”. With `COC(=O)Nc1nc2ccccc2[nH]1` the outcome was “inactive”. For `CC(C)COC(=O)c1ccccc1C(=O)OCC(C)C`, the outcome was “inactive”. For `CCC[CH2][Sn]([Cl])([CH2]CCC)[CH2]CCC`, the AC50 was 284 nM (active). In the case of `CNC(=O)Oc1cccc2c1OC(C)(C)C2`, the outcome was “inactive”. For `CC(C)(C)C(O)(CCc1ccc(Cl)cc1)Cn1cncn1` (stereo not drawn), the outcome was “inactive”.

Test: IUF_NPC4_neurite_length_120hr: Leibniz Research Institute for Environmental Medicine (IUF) 120-hour Neuronal Morphology Assay for Neurite Length (NPC4) (AID 2284302)
Method in brief: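 Neurons from differentiating human fetal neural progenitor spheres are scored for average neurite length after five days of compound exposure. Fitting uses DMSO as negative control.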
With `COP(=S)(OC)SCN1C(=O)c2ccccc2C1=O` the outcome was “inactive”. In the case of `OCCOCCO`, the outcome was “inactive”. In the case of `[O-][Cl+]O`, the outcome was “inactive”. With `O=P(OCCCl)(OCCCl)OCCCl` the outcome was “inactive”. In the case of `CCCCOC(=O)c1ccccc1C(=O)OCc1ccccc1`, the outcome was “inactive”. In the case of `COC(=O)Nc1nc2ccccc2[nH]1`, the AC50 was 8960 nM (active). In the case of `CC(C)COC(=O)c1ccccc1C(=O)OCC(C)C`, the outcome was “inactive”. In the case of `CCC[CH2][Sn]([Cl])([CH2]CCC)[CH2]CCC`, the AC50 was 303 nM (active). For `CNC(=O)Oc1cccc2c1OC(C)(C)C2`, the outcome was “inactive”. In the case of `CC(C)(C)C(O)(CCc1ccc(Cl)cc1)Cn1cncn1` (stereo not drawn), the outcome was “inactive”.

Test: IUF_NPC5_oligodendrocyte_differentiation_120hr: Leibniz Research Institute for Environmental Medicine (IUF) 120-hour Oligodendrocyte Differentiation Assay (NPC5) (AID 2284304; active means hit-call score of the fitted dose curve at least 0.9, where 1 is the maximum;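 further: primary human fetal neural progenitor spheres plated to migrate and differentiate; share of O4-positive cells among Hoechst nuclei found by CNN image analysis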)
Method in brief: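 After plating on poly-D-lysine/laminin, fetal-derived hNPC spheres differentiated for 120 h at 37C in compound-containing N2 medium, refreshed by half on day 3. O4 immunostaining over Hoechst nuclei in the migration zone gave oligodendrocyte percentage relative to DMSO.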
For `COP(=S)(OC)SCN1C(=O)c2ccccc2C1=O`, the outcome was “inactive”. With `OCCOCCO` the outcome was “inactive”. For `CC(C)COC(=O)c1ccccc1C(=O)OCC(C)C`, the outcome was “inactive”. With `CCC[CH2][Sn]([Cl])([CH2]CCC)[CH2]CCC` the AC50 was 120 nM (active). For `CNC(=O)Oc1cccc2c1OC(C)(C)C2`, the outcome was “inactive”. In the case of `CC(C)(C)C(O)(CCc1ccc(Cl)cc1)Cn1cncn1` (stereo not drawn), the outcome was “inactive”.

Test: IUF_NPC4_neurite_area_120hr: Leibniz Research Institute for Environmental Medicine (IUF) 120-hour Neuronal Morphology Assay for Neurite Area (NPC4) (AID 2284305; active means hit-call score of the fitted dose curve at least 0.9, where 1 is the maximum)
Method in brief: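 Endpoint at 120 h: automated imaging of TUBB3/Hoechst-stained differentiating human neural progenitor spheres, neurite area per neuron from skeletonization. DMSO solvent control, not above 0.1%, set the baseline; medium was half-replaced on day 3.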
With `COP(=S)(OC)SCN1C(=O)c2ccccc2C1=O` the outcome was “inactive”. With `[O-][Cl+]O` the outcome was “inactive”. In the case of `O=P(OCCCl)(OCCCl)OCCCl`, the outcome was “inactive”. For `CCCCOC(=O)c1ccccc1C(=O)OCc1ccccc1`, the outcome was “inactive”. With `COC(=O)Nc1nc2ccccc2[nH]1` the outcome was “inactive”. With `CC(C)COC(=O)c1ccccc1C(=O)OCC(C)C` the outcome was “inactive”. With `CCC[CH2][Sn]([Cl])([CH2]CCC)[CH2]CCC` the AC50 was 312 nM (active). In the case of `CNC(=O)Oc1cccc2c1OC(C)(C)C2`, the outcome was “inactive”. For `CC(C)(C)C(O)(CCc1ccc(Cl)cc1)Cn1cncn1` (stereo not drawn), the outcome was “inactive”.

Test: IUF_NPC2-5_cytotoxicity_120hr: Cytotoxicity Assessment at 120 hours in the Leibniz Research Institute for Environmental Medicine (IUF) Neural Progenitor Cell Migration and Differentiation Assay (NPC2-5) (AID 2284307; active means hit-call score of the fitted dose curve at least 0.9, where 1 is the maximum;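 on AC50: LDH released into supernatant as membrane damage marker via resorufin fluorescence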)
Method in brief: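 Membrane-integrity loss is quantified by LDH in supernatant after five days of exposure of migrating, differentiating human fetal NPC spheres; seven serially diluted concentrations are tested with DMSO kept at or below 0.1%.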
For `COP(=S)(OC)SCN1C(=O)c2ccccc2C1=O`, the outcome was “inactive”. For `OCCOCCO`, the outcome was “inactive”. For `[O-][Cl+]O`, the outcome was “inactive”. With `O=P(OCCCl)(OCCCl)OCCCl` the outcome was “inactive”. In the case of `CCCCOC(=O)c1ccccc1C(=O)OCc1ccccc1`, the outcome was “inactive”. With `CC(C)COC(=O)c1ccccc1C(=O)OCC(C)C` the outcome was “inactive”. In the case of `CCC[CH2][Sn]([Cl])([CH2]CCC)[CH2]CCC`, the AC50 was 455 nM (active). In the case of `CNC(=O)Oc1cccc2c1OC(C)(C)C2`, the outcome was “inactive”. For `CC(C)(C)C(O)(CCc1ccc(Cl)cc1)Cn1cncn1` (stereo not drawn), the outcome was “inactive”.

Test: IUF_NPC2-5_cell_number_120hr: Cell Number Assessment at 120 hours in the Leibniz Research Institute for Environmental Medicine (IUF) Neural Progenitor Cell Migration and Differentiation Assay (NPC2-5) (AID 2284308);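 further: count of Hoechst-stained nuclei in migration zone around plated human neural progenitor spheres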
Method in brief: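 Seven-point serial dilutions plus solvent control were applied to plated 0.3 mm hNPC spheres at differentiation start, with medium half-replaced at day 3. Nuclei positive for Hoechst in the migration zone were enumerated at 120 h.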
In the case of `COP(=S)(OC)SCN1C(=O)c2ccccc2C1=O`, the outcome was “inactive”. For `OCCOCCO`, the outcome was “inactive”. In the case of `[O-][Cl+]O`, the outcome was “inactive”. For `O=P(OCCCl)(OCCCl)OCCCl`, the outcome was “inactive”. For `CCCCOC(=O)c1ccccc1C(=O)OCc1ccccc1`, the outcome was “inactive”. For `COC(=O)Nc1nc2ccccc2[nH]1`, the AC50 was 7820 nM (active). In the case of `CC(C)COC(=O)c1ccccc1C(=O)OCC(C)C`, the outcome was “inactive”. In the case of `CCC[CH2][Sn]([Cl])([CH2]CCC)[CH2]CCC`, the AC50 was 310 nM (active). For `CNC(=O)Oc1cccc2c1OC(C)(C)C2`, the outcome was “inactive”. With `CC(C)(C)C(O)(CCc1ccc(Cl)cc1)Cn1cncn1` (stereo not drawn) the outcome was “inactive”.
